Compound activity from PubChem BioAssay.
An excerpt weighted towards active compounds, which were near 21% of everything screened.
Pf growth 48h: Primary qHTS for delayed death inhibitors of the malarial parasite plastid, 48 hour incubation. Potency, µM (doses to about 28.7 µM), inactives show top-dose activity change, negative = inhibition, most hits filed as inhibitors. 5.9% of 310,000 active. P. falciparum luciferase growth in erythrocytes, 48 h; also: potency is read from the fitted curve at half-maximal effect; % is scaled to controls: 0 for no effect and ±100 for the full control effect
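Firefly luciferase activity from engineered P. falciparum reports growth; inhibitors lower the luminescent signal. Cultures contained 2% hematocrit erythrocytes at 0.1% final parasitemia.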
CHX counter: Cycloheximide Counterscreen for Small Molecule Inhibitors of Shiga Toxin | cell reporter, cycloheximide protein synthesis inhibition counterscreen | max response, % | 12% of 300,000 active | AID 2314, 2010; in the data active = max response mostly above about 13%, no sharp cut-off; inactive = mostly below about 14%; also: read at 38.3 µM for the half of the compounds with a filed dose; 0% is about no effect
Giardia FBPA inh: qHTS Assay for Inhibitors of Fructose-1,6-bisphosphate Aldolase from Giardia Lamblia; 0.71% of 290,000 active; AID 2451, 2010; Potency, µM (highest dose often 59.6 µM), inactives show top-dose activity, negative = inhibition, hits mostly inhibitors; purified Giardia FBPA; A8B2U2; also: potency is read from the fitted curve at half-maximal effect; % is scaled to controls: 0 for no effect and ±100 for the full control effect; nearly all actives have a fitted effect of over 55% in size
Target sequence (A8B2U2 whole entry, looked up): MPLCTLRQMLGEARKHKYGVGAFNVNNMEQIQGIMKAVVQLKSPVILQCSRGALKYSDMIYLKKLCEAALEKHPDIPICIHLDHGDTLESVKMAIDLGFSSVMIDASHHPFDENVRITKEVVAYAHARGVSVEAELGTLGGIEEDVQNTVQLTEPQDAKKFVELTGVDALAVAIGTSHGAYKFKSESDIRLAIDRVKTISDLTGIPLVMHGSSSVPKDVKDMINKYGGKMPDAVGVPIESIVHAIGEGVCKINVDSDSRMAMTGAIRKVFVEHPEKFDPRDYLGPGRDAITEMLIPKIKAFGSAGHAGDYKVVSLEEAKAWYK
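40 nM FBPA preincubated 10 min at RT with compound (up to 57.5 uM final), then substrate plus GAPDH/TPI/NAD/arsenate coupling and diaphorase/resazurin added. Fluorescence read after 20 min at RT, 525/598 nm.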
NS1 function inh: qHTS Assay for Inhibitors of Influenza NS1 Protein Function; Potency, µM (series often up to 46.1 µM), without a hit: top-dose activity, positive = more growth; 0.4% of 270,000 active; AID 2326, 2010; calls by dose curve; also: potency is read from the fitted curve at half-maximal effect; actives are rising curves; nearly all actives have a fitted effect of over 50% in size
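OD600 was taken as the measure of yeast growth restored by compound in an NS1-expressing S. cerevisiae strain. Cells had been washed out of glucose medium and diluted 1:100 into galactose -URA medium, pH 6.0.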
Shiga inhibitor: A qHTS for Small Molecule Inhibitors of Shiga Toxin. Vero cells, Shiga toxin protein synthesis inhibition reporter. inhibition, % at 38.7 µM. 9.2% of 290,000 active; in the data active = inhibition mostly above about 28%, no sharp cut-off; inactive = mostly below about 43%; also: 0% is about no effect
Pf growth 96h: Primary qHTS for delayed death inhibitors of the malarial parasite plastid, 96 hour incubation. P. falciparum luciferase reporter growth, 96 h. Potency, µM (highest dose often 28.7 µM), for inactives: at the top dose activity change, negative = inhibition, actives largely listed as inhibitors. 6.9% of 320,000 active; also: potency is read from the fitted curve at half-maximal effect; % is scaled to controls: 0 for no effect and ±100 for the full control effect
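Parasite growth measured via integrated firefly luciferase reporter in P. falciparum. Infected erythrocytes at 2% hematocrit, 0.05% parasitemia final were treated 96 hours at 37 C under 5% CO2, and luminescence was read.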
Numbers without * were called inactive; ? = inconclusive; / = no result shown; [ ] = another dose, or the depositor's remark. Unless noted, calls follow the shape of the dose curve; as a rule, active = well fitted curve in the direction sought with a large enough effect; inconclusive = small, poorly fitted or top-dose-only effect, or another doubt; inactive = no such curve, though single readings can be large; an effect the other way counts as inactive or inconclusive.

SMILES	Pf growth 48h	CHX counter	Giardia FBPA inh	NS1 function inh	Shiga inhibitor	Pf growth 96h
O=C(Cc1ccccc1)NCCC1=CCCCC1	43%	-1	2%	-4%	13	?
CCCNC(=O)Nc1ccsc1C(=O)OC	-5%	-2	0%	/	31	6%
C/C(=N\Nc1cccc2cccnc12)c1ccc(C)cc1	344%	31*	-23%	8%	93*	400%
COc1ccc(/C=C/S(=O)(=O)NCc2ccccc2)cc1OC	12µM*	-1	16%	/	-10	39%
CCN(CC)CCCCn1c(-c2ccccc2)nc2c(N(CCOC)CCOC)nc(C)nc21	/	/	0%	/	/	/
O=C(CN1C(=O)NC(Cc2c[nH]c3ccccc23)C1=O)Nc1ccc(Br)cc1F (stereo not given)	?	/	/	/	/	-3%
CN(Cc1nccs1)C(=O)C1CCC(=O)N(CCCc2ccccc2)C1 (stereo not given)	16%	1	9%	-1%	7	?
CCN(CC)C(=O)CSc1nnc2nnc3cc(Cl)ccc3n12	4.7µM*	1	-15%	-46%	3	7.4µM*
CCOC(=O)c1c(NC(=O)CSc2nnc(C)s2)sc2c1CCN(C)C2	6.6µM*	-2	?	?	-7	?
COc1ccc(/C=N/n2c(N)nc(-c3ccccc3)c2-c2ccccc2)cc1	?	31*	5%	-9%	86*	?
Cc1ccc(/C=C/c2nc3ccccc3[nH]2)o1	115%	40*	?	/	51*	?
Cc1ccc(C(=O)N2CCN(c3cnn(C)c(=O)c3Cl)CC2)cc1	-16%[5.75 µM]	-2	4%	/	16	30%
COc1cccc(NC(=O)CCc2nnc3ccc(N4CCN(c5cccc(OC)c5)CC4)nn23)c1	?	-3	/	8%	22	?
CN(C)S(=O)(=O)c1ccc(S(=O)(=O)N(CC(=O)Nc2ccccc2)CC2CCCO2)cc1 (stereo not given)	-11%	4	-12%	0%	18	12µM*
C=CCc1cccc2cc(C(=O)N3CCN(c4ccccn4)CC3)c(=O)oc12	33%	-1	-6%	/	-21	131%
Cc1cc(N2CCN(c3ccccn3)CC2)n2c(nc3ccccc32)c1C#N	4.7µM*	-4	9%	-7%	53	1%
COC(=O)c1cnn2c3c(c(C)nc12)CCCC3	37%	59*	11%	4%	73*	0.93µM*
COC(=O)c1sccc1NC(=O)c1c(Cl)cccc1Cl	?	-1	9%	12%	61	?
c1cncc(C2Nc3ccccc3-c3nc4ccccc4n32)c1 (stereo not given)	/	30*	-7%	-32%	29*	9%
O=C(CSc1ccc(-c2cccnc2)nn1)Nc1ccc(F)c(F)c1	?	8	-9%	9%	-10	?
ClC(=C\c1ccccc1)/C=N/N1CCN(c2ccccn2)CC1	89%	33*	0%	8%	53*	86%
O=c1cnc2cnc(N3CCOCC3)nc2n1Cc1ccc(F)cc1	/	/	0%	/	/	/
C=C(C)c1cccc(C(C)(C)NC(=O)N2CCCC2)c1	-12%	1	3%	7%	-9	13µM*
O=C1CCCC/C1=C\Nc1ccc(S(=O)(=O)Nc2cnc3ccccc3n2)cc1	19%	-1	5%	1%	27	13%
Cc1cc(C(=O)OCC(=O)N2c3ccccc3CC2C)c(C)o1 (stereo not given)	?	12	-3%	-1%	36*	-2%
SMILES	Pf growth 48h	CHX counter	Giardia FBPA inh	NS1 function inh	Shiga inhibitor	Pf growth 96h
CC(=O)c1cccc(NC(=O)Nc2c(C)nn(C)c2C)c1	19%	-3	-8%	4%	-4	-13%
CN(C)CCNc1nc2sc3c(c2c(=O)n1CCc1ccccc1)CCCCC3	2.1µM*	-1	0%	7%	-12	2.3µM*
O=C(c1cc2ccccc2oc1=O)N1CCCC1	6%	-4	3%	4%	-1	/
O=C(O)[C@H](Cc1cnc[nH]1)N1C(=O)c2ccccc2C1=O	/	/	/	-1%	/	/
Cc1cc(C)nc(SCc2nnc(SCC(=O)N3CCOCC3)o2)n1	29%	-1	0%	1%	21	7.4µM*
CCN(CC)c1ccc(Nc2cc3n(c(=O)n2)CCc2cc(OC)c(OC)cc2-3)cc1	?	10	11%	-4%	3	10µM*
COc1cc(C(=O)N/N=C(\c2ccccc2)c2ccccn2)cc(OC)c1OC	0.93µM*	-8	-13%	4%	-13	9.3µM*
CCOC(=O)c1c(NC(=O)c2cc(C)on2)c2cc([N+](=O)[O-])ccc2n1C	34%	-3	0%	1%	-6	13%
Cc1ccc(S(=O)(=O)NCc2ccccc2)cc1C(=O)NC1CCC(C)CC1 (stereo not given)	-2%	12*	/	9%	55*	33%
COc1c2c(c(C(=O)/C=C/C(C)=C/c3ccccc3)c3c1OCO3)CCN(C)C2	/	/	0%	/	/	/
COc1ccc2c(c1)sc(=NC(=O)CS(=O)(=O)c1ccc(F)cc1)n2C	9.3µM*	/	/	/	/	4.1µM*
COc1c2c(cc3c1C(CC(O)C(C)C)N(C)CC3)OCO2 (stereo not given)	/	/	3%	/	/	/
Clc1cccc(Cl)c1/C=C/c1ccn[nH]1	9%	35*	12%	-45%	67*	10%
COc1ccc(N=Cc2c(O)n(C)c(=O)n(C)c2=O)cc1	29%	25	3%	4%	29	44%
C=CCNc1nc(-c2ccccn2)nnc1-c1ccccc1	/	-3	?	-171%	4	1.7µM*
CC(C)CC(=O)Nc1ccc2oc(-c3ccncc3)nc2c1	114%	24*	4%	-12%	59*	?
COc1ccc(NC(=O)COC(=O)c2cccc(S(=O)(=O)N3CCCCC3)c2)c(OC)c1	-24%	/	/	/	/	-17%
Cc1ccc(C(=O)Nc2ccc(N3CCN(C)CC3)cc2)cc1C	53%	32*	?	5%	80*	12µM*
O=C(NCC1(N2CCOCC2)CCCCC1)c1cccc(S(=O)(=O)N2CCc3ccccc3C2)c1	8.3µM*	-3	-2%	-3%	-6	?
CN(CC(=O)Nc1ccc(OC(F)(F)F)cc1)C1CCCCC1	?	11	?	/	-6	?
N#Cc1ccc(S(=O)(=O)N2CCN(S(=O)(=O)c3ccc4c(c3)OCCO4)CC2)cc1	/	-2	/	/	22	/
CCCCn1c(N)c(N(CC(C)C)C(=O)c2ccc3c(c2)NC(=O)C(C)S3)c(=O)[nH]c1=O (stereo not given)	58%	-1	/	11%	-4	-17%
CN(Cc1ccc(C(C)(C)C)cc1)C(=O)Cc1ccc(S(=O)(=O)N2CCOCC2)s1	9.3µM*	/	/	/	/	13µM*
CCCCC(CC)COC(=O)C(C#N)=C(c1ccccc1)c1ccccc1 (stereo not given)	2.6µM*	-1	-1%	/	-8	2.6µM*
CCC/C(=N\NC(=O)c1cccc(C)c1)c1ccccc1	29%	56*	6%	-3%	59*	5%
Cc1cc(C)nc(Nc2ccc(Br)cc2C(=O)O)n1	15%	-6	-28%	8%	-8	?
O=C(/C=C/c1ccco1)Oc1cccc2cccnc12	5.2µM*	12	-25%	-51%	11	5.9µM*
